# Laboratory results reported in PubChem BioAssay AID651815 (National Center for Advancing Translational Sciences (NCATS), 2012).
# Hit rate of the full screen: of about 2,100 compounds, about 1,100 (52%) were called active. Inconclusive results (about 29%) are left out. Calls come from the whole dose curve; as a rule, active = well fitted inhibition curve with a large enough effect; inconclusive = small, poorly fitted or top-dose-only effect; inactive = no such curve, though single readings can be large or run the other way. The set was probably picked from earlier hits. Some of the results follow.
# Target: DNA dC->dU-editing enzyme APOBEC-3F (Homo sapiens) (UniProt Q8IUX4)
# Assay: qHTS for inhibitors of Vif-A3F interactions: Cherry picks counterscreen; note: nearly all actives have a fitted effect of over 65% in size
# Conditions: HeLa A3F-eYFP/Vif cells, eYFP fluorescence, 24 h; series mostly up to 46.1 µM
# How it was run: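 HeLa cells stably expressing A3F-eYFP and Vif, cultured overnight, then treated 24 h at 37 degrees C with compounds at several concentrations; yellow fluorescence (488 nm Ex/500-530 nm Em) imaged on Acumen; MG132 positive control.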
# Potency is the fitted concentration of half-maximal effect.
# Chain of DNA dC->dU-editing enzyme APOBEC-3F (Homo sapiens) (Q8IUX4 whole entry, looked up): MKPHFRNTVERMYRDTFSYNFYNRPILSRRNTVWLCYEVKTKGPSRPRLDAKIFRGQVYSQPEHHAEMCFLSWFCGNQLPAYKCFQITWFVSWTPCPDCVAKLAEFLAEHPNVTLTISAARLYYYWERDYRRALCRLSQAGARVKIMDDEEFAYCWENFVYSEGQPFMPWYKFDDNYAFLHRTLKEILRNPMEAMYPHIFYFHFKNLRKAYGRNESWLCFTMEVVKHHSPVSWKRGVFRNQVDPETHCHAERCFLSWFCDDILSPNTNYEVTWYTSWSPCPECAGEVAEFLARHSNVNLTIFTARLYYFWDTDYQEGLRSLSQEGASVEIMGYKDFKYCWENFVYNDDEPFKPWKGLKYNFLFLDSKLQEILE
row,Compound,Potency
1,C=CCSc1nnc(C)c(/C=C/Nc2ccc(Cl)cc2)n1,18.4 µM (active)
2,N#CC(C(=S)Nc1ccccc1)c1nc2ccccc2[nH]1 (stereo not drawn),inactive
3,CCN1CCc2nc3sc(C(=O)c4ccccc4)c(N)c3cc2C1,23.1 µM (active)
4,N#C/C(=C/c1ccc(N2CCCCC2)o1)c1cccc(F)c1,4.11 µM (active)
5,COc1ccc(-c2cnc3c(c2)CCC3(C#N)C#N)cc1,14 µM (active)
6,COc1ccc(-c2cnc3c(NC=O)cc(-c4ccccc4)cn23)cc1OC,1.77 µM (active)
7,CCc1sc(-c2cc3ccc(O)cc3oc2=O)nc1-c1ccc(C)cc1,inactive
8,Cc1ccc2[nH]c3c(c2c1)CN(C(=O)CN1CC(C)OC(C)C1)CC3 (stereo not drawn),inactive
9,O=C(O)c1ccccc1/C=N/Nc1ccc(S(=O)(=O)N2CCOCC2)cc1[N+](=O)[O-],inactive
10,O=c1cc(-c2ccccc2)[nH]c2ccccc12,2.23 µM (active)
11,CC[n+]1c(C=C2C=C(C)OC(C)=C2)sc2ccccc21,4.61 µM (active)
12,CCCn1nnc(NC(=S)NC(=O)c2ccccc2OC)n1,inactive
13,CCn1c(O)c(/C=N/NC(=O)c2ccncc2)c(=O)n(CC)c1=S,inactive
14,c1ccc(Nc2nc(-c3ccccn3)cs2)cc1,inactive
15,O=S(=O)(Nc1nc2ccccc2nc1N1CCN(c2ccccn2)CC1)c1ccc(Cl)cc1,16.4 µM (active)
16,CC(CC(=O)Nc1ccc2c(c1)c(=O)n(C)n2-c1ccccc1F)c1ccccc1 (stereo not drawn),12.5 µM (active)
17,COc1ccc2cc(C(=O)C3CCCN(Cc4ccccn4)C3)ccc2c1 (stereo not drawn),inactive
18,CN(C)c1ccc(/C=C/c2ccnc3ccc(Br)cc23)cc1,4.61 µM (active)
19,CC(=O)c1cccc(NC(=O)/C=C/c2ccc([N+](=O)[O-])s2)c1,16.4 µM (active)
20,C/C(=N\NC(N)=S)C12CC3CC(CC(C3)C1)C2,inactive
21,CCOC(=O)C1C(=O)C=C(/C=C/c2ccc(N(C)C)cc2)CC1c1ccccc1 (stereo not drawn),16.4 µM (active)
22,Clc1ccc(/C=N/NC2=Nc3cccc4cccc2c34)cc1,18.4 µM (active)
23,Cc1cc(N(C)C)c(C)cc1/C=C/c1ccnc2ccccc12,8.2 µM (active)
24,CCN(CC)c1ccc2cc(-c3nnc(-c4cccc(Cl)c4)o3)c(=O)oc2c1,0.206 µM (active)
25,CCN(CC)c1ccc2cc(C(N)=O)c(=N)oc2c1,inactive

row,Compound,Potency
1,CSc1nc2ccccc2cc1/C=C(\C#N)c1cccc(C)c1,11.2 µM (active)
2,CC(C)CC[n+]1ccccc1/C=C/c1ccc(N(C)C)cc1,18.4 µM (active)
3,CN(C)c1ccc2nc3c(=O)[nH]c(=O)nc-3n(CC(O)C(O)C(O)CO)c2c1 (stereo not drawn),6.51 µM (active)
4,C=CCOc1c(Cl)cc(C(=S)N2CCCC2)cc1OCC,14 µM (active)
5,CCN1C(=O)/C(=C/c2ccc(N3CCCC3)cc2)NC1=S,20.6 µM (active)
6,CN(C)c1ccc(/C=C/c2nc3ccccc3c(=O)n2CCO)cc1,23.1 µM (active)
7,CCN(CC)c1ccc2c(c1)OC(N)=C(C#N)C2c1cccnc1 (stereo not drawn),14 µM (active)
8,COc1cc(-c2noc(C)c2C#Cc2ccc(N)cc2)cc(OC)c1OC,0.994 µM (active)
9,Cc1ccc(Cn2c(SCc3ccc(C(=O)NC4CCCC4)cc3)nc3ccncc32)cc1,inactive
10,CCc1ccc(NC(=O)c2sc3nc(C)c(C(=O)Nc4ccc(C)cc4C)c(-c4ccco4)c3c2N)cc1,16.4 µM (active)
11,O=C1CC(c2cc(Br)ccc2F)c2cc3c(cc2N1)CCC3 (stereo not drawn),1.12 µM (active)
12,N#C/C(=C\c1ccc(C(=O)O)cc1)c1nc2sc3c(c2c(=O)[nH]1)CCCC3,inactive
13,C=CCN1C(=O)c2cccc3c(N4CCCCC4)ccc(c23)C1=O,16.4 µM (active)
14,CCS(=O)(=O)N1N=C(c2ccc(C)cc2)CC1c1cc2ccc(OC)cc2nc1Cl (stereo not drawn),inactive
15,CCc1ccc2nc(SCC(=O)N3CC(=O)Nc4ccccc43)c(C#N)cc2c1,14 µM (active)
16,CCS(=O)(=O)c1nn2c(N)c(/C=C3/C=CC(=O)C(OC)=C3)c(=O)nc2s1,inactive
17,CCOC(=O)c1cc2n(c1/N=C/N(C)C)-c1ccccc1C2=O,18.4 µM (active)
18,CC(NC(=O)c1ccc(Nc2nc3ccccc3n3nnnc23)cc1)c1ccccc1 (stereo not drawn),18.4 µM (active)
19,CCOc1cc(/C=C2/SC(=S)N(CC3CCCO3)C2=O)ccc1O (stereo not drawn),14.6 µM (active)
20,Cc1nnc(SCC(=O)NCc2ccccc2F)c2nn(-c3ccc(Cl)cc3)c(C)c12,14.6 µM (active)
21,C[n+]1cc(C(=O)N2CCCCC2)ccc1/C=C/c1c[nH]c2ccccc12,11.2 µM (active)
22,CCc1ccc(/C=N/NC(=O)c2cc(-c3ccncc3)nc3ccccc23)s1,4.98 µM (active)
23,COc1cccc(C(=O)c2sc3nc(-c4ccccc4)cc(C(F)(F)F)c3c2N)c1,2.06 µM (active)
24,COc1ccc(C(=O)c2sc3nc4c(c(C(F)(F)F)c3c2N)CN(C(C)=O)CC4)cc1OC,23.1 µM (active)
25,O=c1c2ccccc2sc2ccc(NCCCN3CCOCC3)cc12,16.4 µM (active)

row,Compound,Potency
1,COc1cc2c(cc1OC)C(C)N(C(=O)c1cc(Cl)nc(Cl)c1)CC2 (stereo not drawn),inactive
2,Cc1ccc2c(c1)C=CC(C#N)N2C(=O)c1ccccc1 (stereo not drawn),4.98 µM (active)
3,C=CCn1c(O)c(N=NC(=O)CNC(=O)c2ccco2)c2ccccc21,11.2 µM (active)
4,CC(=O)Nc1ccc(-c2ccnc3c2CC(C(=O)NCc2ccccc2)O3)cc1 (stereo not drawn),1.12 µM (active)
5,CCOC(=O)CSc1nc2c(c(=O)[nH]1)C(C)(CC)Cc1ccccc1-2 (stereo not drawn),5.8 µM (active)
6,COc1ccc(NC(=O)C2Cc3c(-c4cccc(C(C)=O)c4)ccnc3O2)cn1 (stereo not drawn),3.14 µM (active)
7,Nc1ccccc1C=C1Cc2ccccc2C1=O,16.4 µM (active)
8,CC(=O)c1cc(NC(=O)c2ccc(C)cc2)c(=O)oc1/C=C/N(C)C,11.6 µM (active)
9,COc1ccc(N2C(=O)CC(Sc3nc(C)c4c(n3)CCCC4)C2=O)cc1 (stereo not drawn),15.8 µM (active)
10,NN=C1c2ccccc2C(=O)C1C(=O)C(c1ccccc1)c1ccccc1 (stereo not drawn),12.5 µM (active)
11,CO/N=C\CC(=O)Nc1ccc(Oc2ccccc2)cc1,1.98 µM (active)
12,O=[N+]([O-])c1ccc(/C=C/C2=NN(c3ccccc3)C(c3ccco3)C2)o1 (stereo not drawn),5.17 µM (active)
13,CC[n+]1ccc(/C=C/c2c[nH]c3ccccc23)cc1,1.84 µM (active)
14,CCOC(=O)/C(C#N)=C\C=C1C=CN(C)C=C1,inactive
15,CN(C)c1ccc(C=Cc2nccc3ccccc23)cc1,14 µM (active)
16,COc1ccccc1NS(=O)(=O)c1cc([N+](=O)[O-])ccc1N/N=C/c1sc(N2CCOCC2)nc1-c1ccccc1,1.46 µM (active)
17,Fc1ccc(COc2ccc3ccccc3c2CNc2nn[nH]n2)cc1,19.8 µM (active)
18,COc1cc(C2C3=C(COC3=O)Oc3cc4c(cc32)OCO4)ccc1OC(C)=O (stereo not drawn),3.14 µM (active)
19,O=C(NC(=S)Nc1ccc(N2CCCCC2)c(Cl)c1)c1ccc2c(c1)OCCO2,inactive
20,CCC(C)[C@H](NC(=O)N1CC(=O)Nc2ccccc21)C(=O)Nc1ccccc1C (stereo partly drawn),15.8 µM (active)
21,COc1ccccc1/C=N/NC(=O)c1cc2c(OC)c(OC)ccc2[nH]1,9.94 µM (active)
22,CC(=O)Nc1ccc(S(=O)(=O)Nc2nc3ccccc3nc2Sc2nncn2C)cc1,16.4 µM (active)
23,CN(C)CCNc1ccc2ncn3c4ccc(O)cc4c(=O)c1c23,20.6 µM (active)
24,CN(C)c1ccc(/C=C/c2ccnc3ccc(N)cc23)cc1,23.1 µM (active)
25,COc1ccc(OCCCC(=O)N2CCN(S(=O)(=O)c3cccc(F)c3)CC2)cc1,inactive

row,Compound,Potency
1,CSc1cccc(NC(=O)c2cc3c(COC(C)=O)cnc(C)c3oc2=O)c1,inactive
2,O=C1c2ccccc2-c2onc3c(N4CCN(C5CCCCC5)CC4)cc(NCCO)c1c23,5.8 µM (active)
3,CCOc1ccc(N/C=C/C(=O)c2cc(OC)c(OC)c(OC)c2)cc1,15.8 µM (active)
4,Cc1ccc(Cl)cc1NC(=O)Nc1cn(CC(C)C)c(=O)c2ccccc12,inactive
5,CCN(CC)c1ccc(/C=C/c2ccccn2)cc1,20.6 µM (active)
6,CCOC(=O)C1=C(Cc2ccc(F)cc2)C(=O)c2ccccc2C1=O,16.4 µM (active)
7,CCOC(=O)CSC1=C(C#N)C(c2ccc(C)s2)CC(=O)N1 (stereo not drawn),1.98 µM (active)
8,CC1CC(C)(C)Nc2ccc(OC(=O)c3ccco3)cc21 (stereo not drawn),18.4 µM (active)
9,CN(C)c1ccc(/C=C/C(=O)c2ccc(O)cc2)cc1,4.61 µM (active)
10,COc1ccc(OC)c(NC(=O)Cn2c(=O)n(-c3ccc(Cl)cc3)c(=O)c3c(C)c(C)sc32)c1,5.8 µM (active)
11,O=C(NCc1cc(C(F)(F)F)ccc1Cl)c1cccc2c1C(=O)c1ccc(N3CCC(Cc4ccccc4)CC3)cc1S2(=O)=O,14 µM (active)
12,COc1ccc(C(=O)Nc2cccc(/C=C/c3nc4ccccc4c(=O)[nH]3)c2)cc1,15.8 µM (active)
13,O=[N+]([O-])c1ccc(N=Nc2ccc(O)c3ccccc23)cc1,inactive
14,Cc1ccc2c(c1C)NC(=O)CC(c1ccccc1O)=N2,inactive
15,COc1ccccc1CCC(=O)Nc1ccc2c(c1)c(=O)n(C)n2Cc1ccc(F)cc1,15.8 µM (active)
16,N#Cc1ccc(/C=C\c2nccc3c2[nH]c2ccccc23)cc1,15.8 µM (active)
17,CCN(CC)c1ccc(/C=C/C2=C3C=CC=CC3NC=C2)cc1 (stereo not drawn),23.1 µM (active)
18,S=C(Nc1cccc2ccccc12)NN1CCCCCC1,inactive
19,COc1ccc(NC(=O)/C(C#N)=C/C=C/c2ccco2)cc1,6.27 µM (active)
20,O=[N+]([O-])c1ccc(C2=Nc3cc(Cl)ccc3OC2)cc1,inactive
21,Cc1cccc(CN2C(=O)N/C(=C/c3ccc(C)s3)C2=O)c1,12.5 µM (active)
22,CCc1cccc2c(C(O)c3c[nH]c4ccccc34)c[nH]c12 (stereo not drawn),20.6 µM (active)
23,COc1ccc(/C=C/C=C2\NC(=S)NC2=O)cc1,inactive
